Compounds without any hit were thinned out: in the full panel of roughly 83,000, 20% have a hit.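 For each line, cells grew in 96-well plates with the test compound present at a single concentration for 48 hours.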 A number with no mark means an inactive call. Active and inactive are the calls of the source. The calls were made as follows: active = growth percent below 10; inactive = the rest.

In PubChem BioAssay (NCI) one finds growth data, which are given here for 13 compounds.

Test systems include SK-MEL-2 melanoma; EKVX NSCLC; SN12C renal; UO-31 renal; TK-10 renal; ACHN renal; CAKI-1 renal; A498 renal; MOLT-4 leukemia; CCRF-CEM leukemia.
What all share (assay): NCI-60 one-dose screen, 48 h (100 = growth as untreated, 0 = no growth, -100 = all killed)
Conditions in all cases: 10 µM unless noted

For `COc1ccc(/C=C(\C#N)n2nnc3cc(F)c(F)cc32)cc1`, the growth with SK-MEL-2 melanoma is 50.9%; in the assay on EKVX NSCLC, 51.9%; with SN12C renal, 58.9%; in the assay on UO-31 renal it was 52.8%; in the assay with TK-10 renal, 72.4%; in the assay on ACHN renal, 55.4%. In addition, the results for the growth in the assay on CAKI-1 renal, in the assay with A498 renal and in the assay on MOLT-4 leukemia were 54.4%, 76.2% and 22.4%, respectively.

Take `C#CCOc1ccc2ncnc(Nc3ccc(NC(=O)C=C)cc3)c2c1`: the growth is -0.222% (active) in the assay with SK-MEL-2 melanoma; 2.42% (active) with EKVX NSCLC; 1.14% (active) in the assay with SN12C renal; -26.4% (active) in the assay with UO-31 renal; -62.7% (active) in the assay on TK-10 renal; -96.6% (active) in the assay with ACHN renal. In addition, the growth with CAKI-1 renal is 24.3%; in the assay with A498 renal, 74.1%; in the assay with MOLT-4 leukemia, -34.7% (active).

In the case of `COc1ccc(Nc2nnc(-c3ccc(OC)c(OC)c3)o2)cc1`, the growth in the assay on SK-MEL-2 melanoma is 90.5%; with EKVX NSCLC it was 89.8%; in the assay on SN12C renal, 97.8%; in the assay on UO-31 renal, 55.3%; in the assay on TK-10 renal it was 114%; with ACHN renal, 82.8%. For the same compound, the growth is 89% in the assay with CAKI-1 renal, 94.8% with A498 renal and 91.3% in the assay with MOLT-4 leukemia.

As to `COc1ccc(Nc2ncc(Br)c(NCCCNC(=O)C3CCCC3)n2)cc1`, the growth was 63.6% with SK-MEL-2 melanoma; 47.3% in the assay with EKVX NSCLC; 22% in the assay on SN12C renal; -30.8% (active) in the assay with UO-31 renal; 23.3% with TK-10 renal; 19.8% in the assay with ACHN renal. The growth with CAKI-1 renal was 9.48% (active); with A498 renal, 54.6%; with MOLT-4 leukemia, 19.5%.

Turning to `O=C(NCCNc1nccc(Nc2ccc(S(=O)(=O)Nc3ccccn3)cc2)n1)c1cccc([N+](=O)[O-])c1`, the growth with SK-MEL-2 melanoma is 101%; with EKVX NSCLC, 98.6%; with SN12C renal, 99.9%; with UO-31 renal, 82.5%; in the assay on TK-10 renal, 100%; in the assay on ACHN renal, 102%. In addition, the values for the growth in the assay on CAKI-1 renal, in the assay with A498 renal and with MOLT-4 leukemia were 93.6%, 83.6% and 93.8%, respectively.

In the case of `COc1cc2c(cc1OCCCN1CCN(CCCOc3cc4c(cc3OC)C(=O)N3CCC[C@H]3C=N4)CC1)C=CC(C)(C)O2`, the growth was -77% (active) with SK-MEL-2 melanoma; -100% (active) in the assay with EKVX NSCLC; -65.7% (active) in the assay with SN12C renal; -58.8% (active) in the assay on UO-31 renal; -83.6% (active) with TK-10 renal; 4.25% (active) in the assay on ACHN renal. Also, the growth in the assay with CAKI-1 renal was -71% (active); in the assay on A498 renal, -100% (active); in the assay with MOLT-4 leukemia it was -12.8% (active).

As to `COc1cc(C2CC(c3ccc(Nc4nc(Nc5ccc(Cl)cc5)nc(Nc5ccc(Cl)cc5)n4)cc3)=NN2C(C)=O)cc(OC)c1OC` (stereo unspecified), the growth in the assay on SK-MEL-2 melanoma is 80.4%; with EKVX NSCLC, 94%; in the assay with SN12C renal, 102%; in the assay with UO-31 renal, 84.8%; in the assay with TK-10 renal, 118%; with ACHN renal, 96.7%. The growth is 90.4% in the assay with CAKI-1 renal, 113% with A498 renal and 79% with MOLT-4 leukemia.

Regarding `O=C(CN1C(=O)S/C(=C\C(Cl)=C\c2ccccc2)C1=O)NCCc1ccc(O)cc1`, the growth was 6.1% (active) in the assay with SK-MEL-2 melanoma; 44.4% with EKVX NSCLC; 16% with SN12C renal; -50.7% (active) in the assay on UO-31 renal; 24.1% in the assay with TK-10 renal; -69.3% (active) with ACHN renal. The growth was 39.3% in the assay with CAKI-1 renal, 94.2% in the assay on A498 renal and 5.15% (active) in the assay with MOLT-4 leukemia.

For the compound `O=C(Nc1ccccc1)Nc1ncnc2c1ncn2-c1ccc(Cl)cc1`, the growth with SK-MEL-2 melanoma is 107%; in the assay on EKVX NSCLC, 86.7%; with SN12C renal it was 63.1%; with UO-31 renal, 70.3%; in the assay with TK-10 renal, 58.9%; in the assay with ACHN renal, 69.5%. The growth is 93.9% in the assay on CAKI-1 renal, 91% in the assay with A498 renal, 94.2% in the assay with CCRF-CEM leukemia and 84.2% with MOLT-4 leukemia.

Regarding `CCOC(=O)C1=C(N)Oc2c(sc3c(F)cccc23)C1c1ccc(O)cc1` (stereo unspecified), the growth is 14.3% with SK-MEL-2 melanoma; 42.4% in the assay on EKVX NSCLC; 56% with SN12C renal; 30.1% with UO-31 renal; 74% in the assay on TK-10 renal; 57.6% in the assay with CAKI-1 renal. The values for the growth in the assay with A498 renal, in the assay with CCRF-CEM leukemia and in the assay on MOLT-4 leukemia were 43.2%, 20.3% and 9.73% (active), respectively.

For `COCCn1cc(-c2nc(-c3cc4cccnc4[nH]3)cs2)c2cc(OC)ccc21`, the growth is 37.8% in the assay with SK-MEL-2 melanoma; 16.9% in the assay with EKVX NSCLC; 48.5% in the assay with SN12C renal; 10.9% with UO-31 renal; -4.75% (active) in the assay on TK-10 renal; 34.4% with CAKI-1 renal. Besides, the growth with A498 renal is -0.329% (active); in the assay on MOLT-4 leukemia it was 26.6%.

Turning to `C=CCn1c(C)nc2ccc(Nc3nc(Nc4ccc5nc(C)n(CC=C)c5c4)c4ccccc4n3)cc21`, the growth in the assay on SK-MEL-2 melanoma was -83.8% (active); in the assay on EKVX NSCLC it was 2.58% (active); with SN12C renal, -74.9% (active); with UO-31 renal, -91.4% (active); in the assay on TK-10 renal, -88.5% (active); in the assay on CAKI-1 renal it was -24.1% (active). The results for the growth with A498 renal and in the assay with MOLT-4 leukemia were 99.5% and -45.5% (active), respectively.

As for `COc1ccc(F)cc1/C=C/C(=O)/C=C(/C=C/c1cc(F)ccc1OC)OB(F)F`, the growth with SK-MEL-2 melanoma was 84.1%; with EKVX NSCLC, 71.3%; with SN12C renal, 8.78% (active); with UO-31 renal it was -9.88% (active); in the assay with TK-10 renal, 32.9%; with CAKI-1 renal it was 28.7%. The growth with A498 renal was 108%; in the assay with CCRF-CEM leukemia it was -14.7% (active); with MOLT-4 leukemia, -16.5% (active).
